Laboratory results from PubChem BioAssay (EPA / NIEHS).
“And” between values parts separate entries of the source, which are not always exact repeats. Identical values can stand only once. The source made the active and inactive calls. The calls were made as follows: active = hit-call score of the fitted dose curve at least 0.9, where 1 is the maximum; inactive = score below 0.9.

read-out: CD90, THY1 (gene 7070); test: BSK_BF4T_CD90: BioMAP Diversity Plus: BF4T Assay for CD90 Biomarker Activity (AID 2284262); settings: primary human bronchial epithelial cells with fibroblasts
Procedure, shortened: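 Co-culture of human bronchial epithelial cells and dermal fibroblasts, 24 h compound exposure. Cell-surface CD90 measured by ELISA relative to DMSO; parallel SRB total-protein staining for cytotoxicity.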

SMILES	outcome	AC50
FC(F)(F)C(F)(F)C(F)(F)CC1CO1 (configuration not stated)	inactive	–
OCC(F)(F)C(F)(F)C(F)(F)C(F)(F)C(F)(F)C(F)(F)C(F)(F)C(F)(F)CO	inactive	–
FC(F)(F)C(F)(F)C(F)(F)C(F)(F)C(F)(F)C(F)(F)C(F)(F)CCI	inactive	–
NC(O)(C(F)(F)F)C(F)(F)F	inactive	–
OCCCCC(F)(F)C(F)(F)C(F)(F)C(F)(F)F	inactive	–
O=C(F)C1(F)C(F)(F)C(F)(F)C(F)(F)C(F)(F)C1(F)F	inactive	–
OC(O)C(F)(F)C(F)(F)F	inactive	–
CN(C(=O)C(F)(F)C(F)(F)C(F)(F)F)[Si](C)(C)C	inactive	–
OCCCC(F)(F)C(F)(F)C(F)(F)C(F)(F)C(F)(F)C(F)(F)C(F)(F)C(F)(F)F	–	20.6 µM (active) and 19.2 µM (active)
O=C(O)CCC(F)(F)C(F)(F)C(F)(F)F	inactive	–
NC(=O)C(F)(F)C(F)(F)C(F)(F)C(F)(F)C(N)=O	inactive	–
NC(=O)C(F)(F)C(F)(F)C(F)(F)F	inactive	–
